Screening data: PubChem BioAssay, Columbia University Molecular Screening Center
E-sel TNF inh = E-selectin induction blockers in HUVEC – imaging, immunofluorescence, high content, primary screen; HUVEC TNFa-induced E-selectin immunofluorescence; hit rate 0.71% among 120,000; inhibition, % at 2 µM;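 active = inhibition above the batch mean plus 3 SD, and confirmed as a hit on visual image review, cut at about 43% in these data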;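 note: 0% = TNF-stimulated DMSO wells and 100% = unstimulated control wells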
IL1B cytotox = cytotoxicity in IL-1B stimulated HUVEC, primary screen, cytotoxicity control for IL-1B NFkB translocation project, imaging, Hoechst nuclear count, IL-1B stimulus | hit rate 0.41% among 94,000 | cell count reduction, % at 2 µM | AID 845, 2007 | HUVEC cell count loss;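 active = cell count reduction more than 3 SD above the screen-wide mean, cut at about 70% in these data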;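 note: normalized per plate to untreated control cells as the no-loss baseline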
IL1B NFkB pot = enhancers of NFkB p65 translocation in HUVEC – imaging, IL-1B stimulus, high-content imaging, primary screen | HUVEC IL-1B NFkB p65 nuclear translocation imaging | activation, % at 2 µM | AID 819, 2007 | hit rate 0.3% among 94,000;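 active = activation above 40%, about the mean plus 3 SD, also judged a hit on visual image review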;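 note: percent activation is computed from the nuclear over cytoplasmic p65 intensity ratio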
VCAM1 TNFa inh = inhibitors of TNFa-induced VCAM1 expression, primary screen, imaging, HUVEC, TNFa stimulus, immunofluorescence; inhibition, % at 2 µM; hit rate 0.48% among 95,000; HUVEC TNFa-induced VCAM-1 immunofluorescence, high-content imaging;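 active = inhibition above the batch mean plus 3 SD, with images confirmed as a hit by eye, cut at about 37% in these data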;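 note: 0% = TNF-stimulated DMSO wells and 100% = unstimulated control wells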
NFkB transloc inh = inhibitors of IL-1B driven NFkB p65 nuclear import, primary screen, imaging, HUVEC, IL-1B stimulus, high-content imaging. HUVEC IL-1B NFkB p65 nuclear translocation imaging. AID 796, 2007. inhibition, % at 2 µM. hit rate 0.43% among 94,000;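 active = inhibition above about 30% together with a positive call from visual inspection of the well image, limit read from the data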;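 note: nuclear over cytoplasmic p65 intensity ratio measured by imaging; 0% = IL-1B stimulated DMSO wells and 100% = unstimulated DMSO wells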
TNFa cytotox = cytotoxicity in TNFa-stimulated HUVEC, primary screen, cytotoxicity control for VCAM1 expression modulator project, imaging, Hoechst nuclei count; HUVEC TNFalpha-stimulated, Hoechst cell count; cell count reduction, % at 2 µM; AID 848, 2007; hit rate 0.17% among 93,000;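 active = cell count reduction exceeding the screen mean by over 5 SD, scaled to untreated wells per plate, cut at about 78% in these data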;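 note: cells counted after 24 h of TNF alpha exposure following the 1 h pretreatment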
Numbers without * were called inactive; · = no result given. This is a sample that favours compounds with a hit; in the whole collection about 1.8% have one here.

SMILES	E-sel TNF inh	IL1B cytotox	IL1B NFkB pot	VCAM1 TNFa inh	NFkB transloc inh	TNFa cytotox
CCSC1=NCCN1C(=O)C(C)(C)Oc1ccc(Cl)cc1	1.4	·	·	·	·	·
CCOC(=O)c1cnc(-n2nc(C)cc2C)nc1N1CCOCC1	·	13.2	11.1	92.5*	-11.1	73.9
Nc1ccc(Br)cc1-c1nc2ccccc2[nH]c1=O	99.8*	·	·	·	·	·
CN(Cc1ccccc1)C(=O)c1ccccc1NC(=O)c1ccco1	1.2	87.6*	42.3*	5.5	-42.3	-2.3
C=CCNc1nc(N)c(C(=O)Nc2cc(C)on2)s1	1.1	77.2*	-10.1	0.2	10.1	-2.6
CCCCOc1ccc2ccccc2c1C=O	52.0*	3.0	-5.7	7.3	5.7	-19.8
CCOC(=O)C[n+]1c(C)sc2ccc(OC)cc21	65.6*	-21.4	-43.3	-1.7	43.3*	7.2
CCCCn1c(=O)c(C(=O)c2ccccc2)nc2ccccc21	-20.1	-19.9	-5.5	7.5	5.5	-3.1
C=CCC(Nc1ccco1)c1ccccc1 (centres undefined)	-16.3	-7.0	32.5	7.3	-32.5	-19.4
C/C=C/COC(=O)c1[nH]c2c(c1C)C(=O)CC(c1ccco1)C2 (centres undefined)	·	-3.6	-24.0	51.2*	24.0	64.1
COC(=O)c1cccc(S(=O)(=O)N(Cc2ccco2)Cc2cc3cc(OC)c(OC)cc3[nH]c2=O)c1	12.7	-22.3	-7.3	-5.4	7.3	-34.9
CS(=O)(=O)N1CCCC(C(=O)NCc2ccccc2Cl)C1 (centres undefined)	16.5	0.4	-4.2	3.8	4.2	32.0
CCOC(=O)N1CCN(C(=O)/C(=C/c2ccc(Br)cc2)NC(=O)c2ccc(OC)cc2)CC1	6.0	·	·	·	·	·
Cc1cc(NCCN2CCCCC2)n2c(nc3ccccc32)c1C#N	100.0*	1.3	-1.1	19.2	1.1	40.1
Cc1ccc(C(=O)NCCCN2CCOCC2)o1	-56.1	-10.8	2.0	·	-2.0	·
CC1=CCC2C(=O)N(c3ccc(C(=O)N4CCCCCC4)cc3)C(=O)C2C1 (centres undefined)	1.0	-1.6	12.3	-4.5	-12.3	-39.8
Oc1ccccc1C1=Nc2ncnn2C(c2ccccc2)C1 (centres undefined)	96.5*	·	·	·	·	·
C=CCSc1nnc2c(n1)OC=Nc1ccccc1-2	-14.1	90.8*	-30.2	-17.0	30.3*	-16.4
Cc1ccc(NC(=O)c2ccc(OC(=O)CCN3C(=O)c4ccccc4C3=O)cc2)cc1	44.3*	20.4	-0.3	-0.3	0.3	5.6
CCc1ccc(/C=C2/Sc3ccccc3N(CC(=O)NCCCOC)C2=O)cc1	6.6	·	·	·	·	·
Cc1c(S(=O)(=O)N2CCN(C(c3ccccc3)c3ccccc3)CC2)c(=O)n(C)c(=O)n1C	-11.6	-8.7	10.2	4.7	-10.2	-22.2
COc1ccc(-n2nc3c(c2NC(=O)c2cc(Br)ccc2Cl)CS(=O)C3)cc1 (centres undefined)	82.9*	-15.2	25.0	-5.9	-25.0	-1.7
NC(=O)c1cc([N+](=O)[O-])ccc1NCCN1C(=O)c2ccccc2C1=O	-4.5	·	·	·	·	·
CCN(CC)C(=O)Cn1cnc2sc(C(=O)Nc3cc(OC)c(OC)c(OC)c3)c(C)c2c1=O	5.2	-78.8	42.1*	-20.4	-42.1	-16.7
COc1ccc2c(c1)C(=NN)c1cc(OC)ccc1-2	14.9	-19.4	23.9	15.8	-23.9	-12.1
SMILES	E-sel TNF inh	IL1B cytotox	IL1B NFkB pot	VCAM1 TNFa inh	NFkB transloc inh	TNFa cytotox
Cc1cccc(C(=O)NNC(=O)Nc2ccccc2)c1	64.5*	·	·	·	·	·
O=C1CN(C(=O)CSc2nc(-c3ccc(Cl)cc3)cs2)c2ccccc2N1	0.5	·	·	·	·	·
CCOC(=O)c1[nH]c2ccc(OC)cc2c1NC(=O)CCN1CCCC(C)C1 (centres undefined)	·	-12.4	-0.7	-5.4	0.7	-12.8
CC(=O)c1sc(NC(=O)c2ccccc2C)nc1C	-19.6	·	·	·	·	·
O=C1c2ccccc2C(O)(Cc2ccccc2)N1C1CCCCC1 (centres undefined)	6.9	92.1*	-36.8	-23.4	36.8*	-19.3
CCCCOc1ccc(/C=C/C(=O)OCC(=O)NC(=O)NCC(C)C)cc1OCC	83.5*	·	·	·	·	·
COc1cccc(C(=O)Nc2ccccc2F)c1	3.7	·	·	·	·	·
Cc1ccc(-c2nc(NC(=O)c3nn(C)cc3[N+](=O)[O-])sc2C)cc1C	99.6*	66.2	-45.2	88.6*	45.2*	36.3
COc1cccc(-c2cc3c(=O)n(-c4ccccc4)c(=S)[nH]c3s2)c1	66.3*	-71.9	-0.5	18.4	0.5	-30.3
CCc1ccc2oc(-c3cc(N)ccc3O)nc2c1	35.9	-23.0	9.0	39.1*	-9.0	0.4
Cc1n[nH]c(C)c1CCc1nc2c3ccccc3nc(SCC(=O)Nc3ccccc3F)n2n1	·	86.1*	-9.0	10.3	9.0	15.1
O/N=C1/CCCSc2ccccc21	-13.2	6.0	47.6*	-2.8	-47.6	5.7
CCN(CC)c1ccc(NC(=O)COC(=O)/C=C/c2nc3ccccc3s2)cc1	62.1*	·	·	·	·	·
CCOc1ccc(N2C(=O)C(c3ccccc3)=C(c3nc4ccccc4s3)C2NC(C)=O)cc1 (centres undefined)	-9.6	5.7	-5.7	-2.8	5.7	-22.6
COc1cccc(Cn2c(NCC(C)C)nc3c2c(=O)n(C)c(=O)n3C)c1	14.3	73.5*	26.8	19.1	-26.8	-2.0
CCOc1cc(N2CCOCC2)c(OCC)cc1NC(=O)Cc1cccc2ccccc12	-5.9	19.7	62.8*	7.0	-62.8	-12.0
CCOC(=O)c1c(C)c(C(=O)Nc2ccc3c(c2)OCCO3)c(C)n1C	95.6*	·	·	·	·	·
O=C(OCC1CC(c2ccccc2)=NO1)c1ccc(Cl)cc1 (centres undefined)	6.5	18.4	49.7*	-5.3	-49.7	1.8
CN(C)CCNC(=O)/C(=C/c1ccc(-c2ccc(Cl)cc2)o1)NC(=O)c1ccccc1	93.5*	·	·	·	·	·
O=c1c2c3c(sc2nc2sc(C4CC4)nn12)CCCC3	17.9	77.6*	-88.4	7.2	88.4*	-10.1
Cc1csc(NC(=O)c2ccccc2C(=O)O)n1	26.6	86.3*	-24.9	10.2	24.9	-5.4
Nc1nc2ccc(N3CCOCC3)cc2s1	14.3	-14.3	10.3	·	-10.3	·
Clc1cccc(OCCn2cncn2)c1Cl	-3.1	-45.5	44.9*	-43.5	-44.9	-1.4
